Data published in PubChem BioAssay (Tox21).
“And” between values parts separate entries of the source, which are not always exact repeats. Identical values can stand only once. Results filed as inconclusive are left out. Entries that show only a call come without a potency. The source made the active and inactive calls. Calls come from the whole dose curve; as a rule, active = well fitted curve in the direction sought with a large enough effect in the repeat runs; inconclusive = weak or mixed curves; inactive = no such curve, though single readings can be large; an effect the other way counts as inactive or inconclusive.

What was measured:
[1] = qHTS assay to identify small molecule agonists of the RXR signaling pathway - cell viability counter screen (AID 1159529); note: nearly all actives have a fitted effect of over 50% in size
Outline: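 RXR-alpha-UAS-bla HEK 293T cells in medium with 2% charcoal-stripped FBS were pre-incubated 5 hr, then compound-treated 16 hr at 37 C. Viability was read by CellTiter-Glo luminescence in the same wells as the beta-lactamase assay, with tetraoctyl ammonium bromide as positive control.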

[2] = qHTS assay to identify small molecule antagonists of the retinoid acid receptor (RAR) signaling pathway - cell viability counter screen (AID 1159551); note: nearly all actives have a fitted effect of over 35% in size
Outline: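 C3RL4 RARE-luciferase line; cpds + retinol 1 uM final, 6 h, 37 C/5% CO2; CellTiter-Glo ATP luminescence, 30 min RT.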

[3] = qHTS assay to identify small molecule antagonists of the retinoic acid receptor (RAR) signaling pathway (AID 1159552; note: nearly all actives have a fitted effect of over 50% in size)
Outline: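 Retinol signaling pathway inhibitors screened in C3RL4 RARE-luciferase reporter cells seeded overnight at 37 C, then compounds added with 1 uM (final) retinol as pathway substrate. After 6 hr at 37 C, luciferase luminescence read after 30 min at room temperature.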

[4] = qHTS assay to identify small molecule agonists of the retinoic acid receptor (RAR) signaling pathway (AID 1159553)
Outline: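 RARE-luc C3RL4 cells; overnight attachment 37 C/5% CO2; compound (DMSO) 6 hr; luciferase reagent, 30 min RT; luminescence read-out.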
Potency is the fitted concentration of half-maximal effect.

SMILES	Potency [1]	Potency [2]	Potency [3]	Potency [4]
O=C(Nc1ccccc1SSc1ccccc1NC(=O)c1ccccc1)c1ccccc1	19.6 µM (active) and 21.9 µM (active)	inactive	15.4 µM (active)	–
O=C(Cl)c1cccc(C(=O)Cl)c1	inactive	inactive	–	–
CC1COC(=O)O1 (stereo not given)	inactive	inactive	–	–
OCCN1CCNCC1	inactive	inactive	–	–
CCCOC(=O)c1cc(O)c(O)c(O)c1	inactive	inactive	inactive	–
c1cc(C(c2ccc(OCC3CO3)cc2)C(c2ccc(OCC3CO3)cc2)c2ccc(OCC3CO3)cc2)ccc1OCC1CO1 (stereo not given)	inactive	inactive	inactive	8.96 µM (active) and 27.3 µM (active)
c1ccc2n[nH]nc2c1	inactive	inactive	inactive	inactive
CCCCCCCCCCCCc1ccccc1O	17.2 µM (active) and 19.5 µM (active)	61.1 µM (active)	47.9 µM (active) and 54.5 µM (active)	–
CCN(CC)c1ccc2c(C)cc(=O)oc2c1	inactive	inactive	inactive	inactive
Cc1cc(Cc2cc(C)cc(C(C)(C)C)c2O)c(O)c(C(C)(C)C)c1	12.4 µM (active) and 21.9 µM (active)	54.8 µM (active) and 48.6 µM (active)	43.5 µM (active) and 61.1 µM (active)	–
O	inactive	inactive	–	–
CCC(=O)/C=C/C1C(C)=CCCC1(C)C (stereo not given)	inactive	inactive	–	–
CC[C@H]1CN2CCc3cc(OC)c(OC)cc3[C@@H]2C[C@@H]1C[C@H]1NCCc2cc(OC)c(OC)cc21	inactive	–	–	–
